Test results as given in the supplement of paper PMC3334620.
Whole data set: some 33,000 sequences, median “E-score (-0.5 to 0.5)” near -0.0034, cut for the highest 2% near 0.25. The sample as a whole holds a higher share of the highest values than the screen did.

What follows are sequences tested against T1, Yap3 (UniProt P38749) (assay: PBM E-score (8-mer binding enrichment) (E-score (-0.5 to 0.5)); higher = stronger / more preferred TF binding). Conditions: protein concentration: 100 nM; construct: GST-full length.
T1 sequence: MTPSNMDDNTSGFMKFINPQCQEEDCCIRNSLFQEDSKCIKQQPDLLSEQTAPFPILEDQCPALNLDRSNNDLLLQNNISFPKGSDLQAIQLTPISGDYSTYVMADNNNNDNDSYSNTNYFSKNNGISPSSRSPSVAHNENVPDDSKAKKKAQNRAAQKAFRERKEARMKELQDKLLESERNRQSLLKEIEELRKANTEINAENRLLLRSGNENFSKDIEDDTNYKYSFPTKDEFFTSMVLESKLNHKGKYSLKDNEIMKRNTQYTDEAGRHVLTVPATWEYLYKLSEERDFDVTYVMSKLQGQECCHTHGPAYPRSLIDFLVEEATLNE
Procedure, shortened: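 Universal all-10-mer Agilent arrays, double-stranded by primer extension on fresh or once-stripped slides, were probed with about 100-200 nM GST-tagged yeast transcription factors made by PURExpress. Fluorescent anti-GST detected bound protein, and masliner normalised the scans. E-scores from the Universal PBM Analysis Suite were given to each ungapped eight-base word pooled with its reverse complement.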

Row | Sequence | PBM E-score
1 | AATTTTAC | 0.258
2 | AGACAATC | 0.129
3 | AGTTCTAA | -0.0287
4 | CTATGGGA | -0.103
5 | GAGCTAAC | 0.0153
6 | ACTAACAC | 0.125
7 | GATAGTAA | 0.11
8 | ACATCTTC | 0.0249
9 | ATTACCGG | -0.0144
10 | GACTGAAA | 0.0541
11 | CGCTCACC | -0.0419
12 | AACAATTG | -0.0238
13 | GGCGAAAA | 0.256
14 | GGTAATCA | 0.189
15 | GTTGTTTA | 0.273
16 | ACTTTATG | 0.124
17 | ATCCGTTA | 0.284
18 | ATTACGCG | 0.311
19 | AAGGACAC | -0.0338
20 | ATTATTCA | 0.277
21 | CTACCTTC | 0.0321
22 | CTTGTTAC | 0.0269
23 | ATCCAACC | 0.00913
24 | ATCCCATA | -0.106
25 | AACGTAAC | 0.201

Row | Sequence | PBM E-score
26 | ATCAGCTC | 0.00619
27 | TAGAGCTA | -0.0728
28 | CTATTTTA | 0.251
29 | AGCCAGGA | -0.0633
30 | GTATAAGA | 0.0832
31 | ATCGTATG | 0.0469
32 | GGGATTAC | 0.00382
33 | GTTATATA | 0.224
34 | ATTACACG | 0.0795
35 | GGTGGCGA | -0.0578
36 | ACCGCTGG | -0.16
37 | CTAATAAC | 0.15
38 | ACGATACC | 0.157
39 | CGGAAATC | 0.12
40 | AATTGGAG | -0.0503
41 | AGGATCAG | -0.151
42 | TAAATAGA | -0.0374
43 | CGATAGAA | 0.0788
44 | CTTATTGA | 0.0574
45 | CTCCCATC | 0.0634
46 | ATAGAGGA | -0.186
47 | GTTCACAA | 0.043
48 | CTCTCTAA | -0.149
49 | ACTCGCAC | -0.0984
50 | CAATACTA | 0.0409

Row | Sequence | PBM E-score
51 | GCCGAATA | 0.115
52 | GGTATAAA | 0.239
53 | ATATAAGA | 0.346
54 | CATAATAA | 0.105
55 | CCGAACCA | -0.116
56 | CACGCGAA | -0.0244
57 | ATAATACG | 0.292
58 | GCCAAGAC | -0.195
59 | GCTAATCA | 0.164
60 | GCTGGCTA | -0.196
61 | ATCTTGCA | 0.151
62 | CCTTTATA | 0.0052
63 | AACTAATG | 0.23
64 | GCAAAAGC | 0.0339
65 | TAGGCCCA | -0.198
66 | AGAAATTC | 0.0349
67 | AATTATGG | 0.238
68 | ATTATGTA | 0.267
69 | ATAATAGG | 0.157
70 | CCGATCAG | -0.00295
71 | CATTATTA | 0.334
72 | GAACTCTC | -0.0889
73 | CAATGCTG | -0.114
74 | CGACCCCA | -0.16
75 | GATTGGAC | 0.0901

Row | Sequence | PBM E-score
76 | CCTGGTGC | -0.102
77 | CTTAGTCC | -0.0515
78 | ATATTACC | 0.276
79 | ATATTACA | 0.226
80 | CAAGACAA | 0.0625
81 | ACAGCAGG | -0.126
82 | CGTATAAA | 0.156
83 | ACACCAGG | -0.237
84 | GCATACGA | -0.062
85 | AAAAAATA | 0.287
86 | ACACCATA | 0.164
87 | CTAGTAAA | 0.0933
88 | AAGGAGCG | 0.00726
89 | AGTTGTGA | 0.108
90 | CAATATGA | 0.174
91 | AATCTCAA | 0.134
92 | CGTCTGAC | 0.066
93 | AATATGAT | 0.279
94 | AACAATTC | 0.106
95 | AATTATAA | 0.224
96 | AGTGCATC | -0.0272
97 | CGTAATAG | 0.314
98 | AAAAAAAA | 0.244
99 | ATAACACG | 0.137
100 | GACTCGTA | -0.126

Row | Sequence | PBM E-score
101 | CAATACAA | 0.187
102 | CCAGTGGC | -0.168
103 | CCACCAGC | -0.0909
104 | GCTTACTA | 0.237
105 | ACCTGAAG | 0.00792
106 | AATATTAC | 0.31
107 | CTCTATAC | -0.129
108 | ATATATAA | 0.295
109 | ATACGTAA | 0.266
110 | CTTAATTA | 0.174
111 | ATAATACC | 0.226
112 | AATGGAGG | -0.119
113 | GCTAATGA | 0.0606
114 | AAGAGCAC | -0.0358
115 | GGACCGGA | -0.112
116 | ATTACTCC | 0.143
117 | GGCTTGAC | 0.0242
118 | AGACGCCG | -0.0447
119 | TATGAATA | 0.266
120 | CTAATAAA | 0.178
121 | GTCGGGTA | 0.0387
122 | ACTTATTA | 0.263
123 | GTACAAAA | 0.233
124 | AATAACAC | 0.288
125 | AATATTAA | 0.346

Row | Sequence | PBM E-score
126 | ATTGGGCA | -0.0331
127 | ATTACGGA | 0.295
128 | GAAATACC | 0.0809
129 | ACATTGTG | 0.0748
130 | CATATAGC | 0.233
131 | CATACGAC | 0.0835
132 | ACTTATAT | 0.29
133 | AAGCCTTC | -0.0737
134 | TAAATGAA | 0.117
135 | ACAAAGTG | 0.0611
136 | TAACGGAA | 0.276
137 | AAATTTAT | 0.144
138 | CCAGTTAA | 0.143
139 | TTACATAA | 0.416
140 | AATTTCCA | 0.267
141 | ACGTAGTG | 0.0166
142 | AATAGAAG | 0.0527
143 | GTGAGCTA | 0.0321
144 | AAGTAATA | 0.158
145 | CATCCTAG | -0.0476
146 | TATTACCA | 0.196
147 | CCGCGCGC | 0.0469
148 | GACAGAAA | 0.183
149 | ATATAGAC | 0.123
150 | GCGGCTCA | 0.0715

Row | Sequence | PBM E-score
151 | AGTTGTGG | 0.271
152 | GTTTAAAA | 0.0984
153 | CAGACAAA | 0.126
154 | AATTTATG | 0.252
155 | CGTTTCCA | 0.105
156 | TAATCAAA | 0.285
157 | ACAACATG | 0.136
158 | AAATATAA | 0.275
159 | AGCAAAGC | 0.0118
160 | TAATCCAA | 0.24
161 | CTGAGTAA | 0.246
162 | ATAAAGTG | 0.271
163 | GCGCGCGC | 0.29
164 | GTAAATAC | 0.0284
165 | GCTGCTCC | -0.307
166 | CAAGGGTC | -0.0382
167 | CTCCTATA | -0.191
168 | CTTATTAA | 0.339
169 | AGTACCAA | 0.281
170 | ACTATTAA | 0.123
171 | GATAAAAA | 0.192
172 | ACAATTCT | 0.0509
